Test results as given in PubChem BioAssay AID1839 (Johns Hopkins Ion Channel Center, 2009).
Out of some 2,400 compounds screened, about 220 (9.2%) were called active. The entries come from a sample that favours actives as a whole. A number with no mark means an inactive call.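 The calls were made as follows: active = signal change above the mean of dofetilide-free buffer controls plus 3 SD, so a positive margin; inactive = the rest.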

Experiment: nonspecific flux effects in parental CHO-K1, confirmation, counter-screen for hERG block protection project, cell-based, CHO-K1 parental line, FluxOR thallium flux (AID 1839);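 also: compounds applied alone with no dofetilide to cells lacking hERG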
Settings: CHO-K1 parental cells, FluxOR thallium flux fluorescence; at 10 µM

SMILES	signal change vs control minus 3*SD hit threshold (margin above threshold, higher = more increase)
COc1cc(S(=O)(=O)NCC2COCCO2)ccc1-n1cnnn1 (configuration not stated)	-28.3%
COc1ccc2nc(/N=C/c3c(C)[nH]n(-c4ccc(C)cc4C)c3=O)sc2c1	22.3% (active)
O=C(CCc1ccccc1)NC(=S)Nc1cc(C(F)(F)F)ccc1N1CCOCC1	-29.5%
CCc1ccc(C(=O)NNC(=O)c2ccc(=O)n(C)n2)cc1	-31%
Cc1cccc(OCC(=O)NC2CCCc3ccccc32)c1C (configuration not stated)	-39.9%
CC1Cc2ccccc2N1C(=S)NC(=O)C1(C)CC1(Cl)Cl (configuration not stated)	11.2% (active)
CCOP(=O)(OCC)C(NC(=O)c1ccc(OC)c(OC)c1)c1ccccc1 (configuration not stated)	-21.4%
CCC(Cc1ccccc1)n1c(=S)[nH]c2ccccc2c1=O (configuration not stated)	-32.2%
COc1ccc(C(=O)CC(=O)C(=O)Nc2ccccc2C(F)(F)F)cc1	-24.1%
Cc1c(N2C(=O)/C(=C\c3ccccc3O)SC2=S)c(=O)n(-c2ccccc2)n1C	7.5% (active)
Cc1[nH]n2c(=O)cc(C(C)(C)C)nc2c1-c1ccccc1	-21.1%
CCOc1ccccc1NC(=O)C(=O)CC(=O)c1cccc(OC)c1	-25.9%
COc1ccccc1NC(=S)NC(=O)c1ccc(-c2ccc(Cl)cc2)o1	-22.6%
COC(=O)C1=C(C)N(CC2CCCO2)C(=O)/C1=C\c1ccc(O)cc1 (configuration not stated)	-14.9%
Cc1ccc(/C(O)=C2\C(=O)C(=O)N(Cc3cccnc3)C2c2ccccc2[N+](=O)[O-])cc1 (configuration not stated)	-21.1%
CCCCCn1c(=S)[nH]c2ncccc2c1=O	-0.3%
O=C1c2ccccc2NC(c2ccc(Br)s2)N1O (configuration not stated)	15.6% (active)
Cc1ccc(Cn2nnc3c(=O)n(CC(=O)N4CCCc5ccccc54)cnc32)cc1	-24.6%
O=C(CCc1ccccc1Cl)Nc1ccc(S(=O)(=O)N2CCOCC2)cc1	-31.3%
CCN(CC)S(=O)(=O)c1cc(OC)ccc1N=Nc1ccc(O)c2ncccc12	5.8% (active)
COc1ccc(/C=N/NC(=O)c2ccncc2)cc1CN1CCCc2ccccc21	-40.9%
COc1ccc(OC(=O)Cc2cccc3ccccc23)cc1	-30.2%
CC/C(=N\NC(=O)c1nnn(-c2nonc2N)c1-c1cccs1)c1ccccc1	-25.4%
CN(C(=O)c1ccc(Cl)c(S(=O)(=O)N2CCOCC2)c1)c1ccccc1C(=O)O	-13.3%
O=C(NNC(=S)NC(=O)c1sc2ccccc2c1Cl)c1ccc(Cl)cc1	-22.6%
O=C(NCC(c1cccs1)N1CCOCC1)c1cc(S(=O)(=O)N2CCOCC2)ccc1F (configuration not stated)	-28.4%

SMILES	signal change vs control minus 3*SD hit threshold (margin above threshold, higher = more increase)
O=c1c2cc(Cl)ccc2[nH]c(=S)n1Cc1cccs1	-21.6%
CCn1c(=S)[nH]c2c(c1=O)C(C)(C)Cc1ccccc1-2	-6.7%
C=CCN(CC=C)C(=S)NC(=O)Cc1cccc2ccccc12	-17.1%
Cc1ccc2[nH]c3c(c2c1)CNCC3	-32%
Cc1ccc2nc(NC(=S)NC(=O)c3cccs3)sc2c1	-3.1%
COc1cccc2sc(Nc3nnc(-c4cccs4)o3)nc12	14.3% (active)
O=C1NC(=S)/C(=C\c2ccc(-c3ccccc3Cl)o2)S1	-34.6%
CCCOC(=S)NC(=O)c1sc2ccccc2c1Cl	-4%
CN(C(=S)NC(=O)c1ccccc1Br)C1CCCCC1	-13.4%
S=c1[nH]c2cc(Cl)ccc2s1	38.9% (active)
COc1ccccc1C(=O)NNC(=O)C(=O)Nc1cccc(Cl)c1C	55.6% (active)
CC(=O)Oc1c(-c2ccc(Br)o2)oc2ccccc2c1=O	63.5% (active)
Cc1ccccc1C(=O)NNC(=O)c1cccc([N+](=O)[O-])c1	-30%
COc1cccc(N=Nc2ccc(O)c3ncccc23)c1	-23.6%
CC(C)(C)NC(=O)C(=O)NNC(=O)COc1ccccc1	-32.8%
CCOC(=O)N1CCN(C(=O)COC(=O)c2cc(Cl)c(O)c(Cl)c2)CC1	-24.7%
Cc1cccc(C)c1NC(=S)NC(=O)c1ccc(Br)o1	18.7% (active)
O=C(O)c1cc(N/N=C/c2ccc(-c3ccccc3)cc2)ccc1Cl	-29.5%
CC(C)c1ccc(/C=N/n2c(COc3ccccc3)n[nH]c2=S)cc1	-21.3%
CN(C(=S)NC(=O)c1ccc(F)cc1)C1CCCCC1	-31.9%
COc1ccc(N2C(=O)/C(=C/c3cccs3)NC2=S)cc1	-29.8%
Cc1noc(C)c1-c1nnc(-c2ccc(C(F)(F)F)cc2)o1	-18.1%
COc1ccc(-c2nc(=S)c3ccc4ccccc4c3[nH]2)cc1	32.2% (active)
CCC1CCCCN1C(=S)NC(=O)c1cccs1 (configuration not stated)	-31.1%
CC(/C=C1\SC(=S)N(c2ccc(C(=O)O)cc2)C1=O)=C\c1ccccc1	-40.7%
COC(=O)c1ccc(-n2c(C)nc(=O)c(-c3ccccc3)c2C)cc1	-20.1%

SMILES	signal change vs control minus 3*SD hit threshold (margin above threshold, higher = more increase)
Cc1cc(=O)[nH]c(SCC(=O)NC2CCCCC2)n1	-27%
O=C(NC(=S)Nc1nc2ccccc2s1)c1ccco1	9.2% (active)
CCOC(=O)c1c(NC(=S)NC)sc2c1CC(C)(C)SC2	22.5% (active)
Cc1ccc(C)c2sc(NC(=O)c3nc4ccccc4s3)nc12	-20.2%
Cc1nn(-c2cccc(C(F)(F)F)c2)c(Cl)c1/C=N/Nc1cccc(C(=O)O)c1	-28.4%
CCCOc1ccc(CN(CCC#N)C(=S)NC(=O)c2ccccc2)cc1	-20.4%
COc1ccc(C(=O)CC(=O)C(=O)Nc2ccc(Cl)cc2)cc1	-16.3%
CC(=O)OCC1O[C@@H](O[C@@H]2C[C@H]3C(C)(C)[C@H](OC(C)=O)CC[C@]3(C)[C@H]3CC[C@]45C[C@]4(CC[C@H]5[C@@H](C)C[C@@H](O)[C@H](O)C(C)(C)O)[C@@]32C)[C@H](O)[C@@H](O)[C@@H]1O (some centres not stated)	-4.8%
CC(NC(=O)CCCn1cc([N+](=O)[O-])cn1)c1ccccc1 (configuration not stated)	-29.8%
CCOc1ccc(/C=C2/SC(=O)NC2=S)cc1	39% (active)
CCOc1ccc(N(CC)C(=O)COc2cc(=O)n(C)c3ccccc23)cc1	-18.3%
C=CCNC(=S)NC(=O)c1ccc(C)c(Br)c1	-26.8%
O=C(N/N=C\c1coc2ccccc2c1=O)c1ccco1	-25.6%
CC1CCc2c(sc(NS(=O)(=O)c3ccccc3)c2C(=O)OC(C)C)C1 (configuration not stated)	5.8% (active)
O=C(Cc1ccccc1)Nn1c(-c2ccccc2)nc2ccccc2c1=O	-21.4%
COCCCn1c(=S)[nH]c2c(sc3ccccc32)c1=O	-36.9%
Cc1nn(-c2ccccc2)c(N2CCCC2)c1/C=N/O	-24.6%
COc1ccc(C)cc1NC(=O)Nc1ccc(C(=O)N2CCCC2)cc1	-20.5%
Cc1ccc(NC(=S)NC(=O)c2ccc(Br)o2)c(C)c1	-19.5%
CCOc1ccccc1NC(=O)C(=O)CC(=O)c1ccc(OC)cc1	-20.6%
CC1CCN(C(=S)NC(=O)c2ccc(C(C)(C)C)cc2)CC1	-18%
Oc1c(Cl)cc(Cl)cc1/C=N/c1nccs1	-6.3%
O=C(NC(=S)N1CCN(c2ccc(Cl)cc2[N+](=O)[O-])CC1)c1cccs1	-23.6%
COc1ccc(CCNC(=O)c2cc3ccccc3oc2=O)cc1	-38.8%
Cc1ccc(NC(=S)c2nc3ccccc3s2)cc1	-24.9%
Cc1[nH]n2c(=O)cc(C(C)C)nc2c1-c1ccccc1	-21.7%

SMILES	signal change vs control minus 3*SD hit threshold (margin above threshold, higher = more increase)
Oc1c(Br)cc(Cl)cc1C=Nc1ccccc1Br	-1.8%
CCC(C)(C)NC(=O)c1ccc(Sc2nncn2C)c([N+](=O)[O-])c1	-27.2%
CSc1nc2c(c(=O)[nH]1)C(c1ccc(F)cc1)CC(=O)N2 (configuration not stated)	-36%
Cn1cc([N+](=O)[O-])c(C(=O)N/N=C\c2c[nH]c3ccccc23)n1	-27%
COc1ccc2nc(-n3c(O)c(C4=c5ccccc5=NC4=O)[nH]c3=S)sc2c1	-25.1%
CCc1ccc(/C=N/NC(=O)c2nnn(-c3nonc3N)c2C(C)C)cc1	-35%
COc1ccc(-c2cc(C(=O)N3CCCC3)no2)cc1OC	-5.8%
CCC1(C(=O)O)NC(c2cc(OC)ccc2O)C2C(=O)N(Cc3ccccc3)C(=O)C21 (configuration not stated)	-29.6%
COc1cccc(NC(=O)CSCc2n[nH]c(=O)[nH]2)c1	-30%
O=C(Nc1ccc(Cl)cc1)Nn1cnnc1	-19.6%
CC(=O)N1c2ccc(N=Cc3cc(Br)cc(Br)c3O)cc2CC1C (configuration not stated)	1.6% (active)
COC(=O)Nc1c(-c2ccccc2)nc2ccccn12	-32.5%
CCOc1ccc2nc(/N=C/c3nc(-c4ccc(Br)cc4)oc3O)sc2c1	-17.1%
CCOC(=O)C1=NN(C(=O)c2ccccc2)C(O)(c2ccc(C)cc2)C1 (configuration not stated)	-27.5%
CCc1cc(=O)[nH]c(SCc2ccc(C)cc2)n1	-28.5%
O=C(NC(=S)N1CCN(c2ccccc2)CC1)c1ccccc1	-8.7%
O=C(Nc1nnc(-c2ccc3c(c2)CCCC3)o1)c1ccc(Cl)cc1Cl	-21.2%
C=CCn1c(=S)[nH]c2scc(-c3cccs3)c2c1=O	37.4% (active)
O=c1ccc(N=Nc2ccccc2)ccc1O	27.6% (active)
Cc1cc(=S)nc(-c2ccccn2)[nH]1	-18.7%
CCC1(C)Cc2c(sc3nc(SC)[nH]c(=S)c23)CO1 (configuration not stated)	48.8% (active)
Cc1[nH]c(-c2ccccn2)nc(=S)c1Cl	18.1% (active)
CCOc1ccc(C(=O)NC(=S)N(Cc2ccccc2)Cc2ccccc2)cc1	-15.4%
CSc1nsc(SCC(=O)Nc2ccccc2C(=O)O)n1	-22.4%
